# Reference: PubChem BioAssay (NCI)
# About 83,000 compounds went through this panel and 20% of them were active in at least one assay; those are over-represented in the sample as a whole.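 Step 1: grow cells in 96-well plates. Step 2: add test compound at a single concentration. Step 3: incubate 48 h. Step 4: record percent growth.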 Values without a mark were called inactive. Active and inactive are the calls of the source. The calls were made as follows: active = growth percent below 10; inactive = the rest.
# Legend:
# Assay in all cases: NCI-60 one-dose screen, 48 h (100 = growth as untreated, 0 = no growth, -100 = all killed)
# Conditions in all cases: 10 µM unless noted
# [1] = system: DU-145 prostate
# [2] = system: K-562 leukemia
# [3] = system: MALME-3M melanoma
# [4] = system: MDA-MB-231 breast
# [5] = system: RXF 393 renal
# [6] = system: SF-268 CNS
# [7] = system: SF-295 CNS
# [8] = system: SF-539 CNS
# [9] = system: UACC-257 melanoma
# [10] = system: HCT-15 colon
# [11] = system: HT29 colon
# [12] = system: SNB-75 CNS
# [13] = system: SNB-19 CNS
# [14] = system: U251 CNS
# [15] = system: PC-3 prostate
# [16] = system: SK-MEL-5 melanoma
# [17] = system: UACC-62 melanoma
# [18] = system: LOX IMVI melanoma
# [19] = system: SK-MEL-28 melanoma
Compound,growth [1],growth [2],growth [3],growth [4],growth [5],growth [6],growth [7],growth [8],growth [9],growth [10],growth [11],growth [12],growth [13],growth [14],growth [15],growth [16],growth [17],growth [18],growth [19]
Cc1ccc(/C=C/c2c(C(=O)/C=C/c3ccc(C(F)(F)F)cc3)c(C)nc3ccccc23)cc1,-78.3% (active),-16.6% (active),-65.4% (active),-40.5% (active),-87.8% (active),-5% (active),-75.8% (active),-83.4% (active),-17.7% (active),-29.6% (active),5.36% (active),-42.5% (active),-62.9% (active),-70.7% (active),-43.8% (active),-86.4% (active),-45.8% (active),-87.3% (active),-63.2% (active)
COC(=O)[C@]12CC[C@@H](C)[C@H](C)[C@@H]1C1=CC[C@@H]3[C@@]4(C)C(C=O)=C[C@@](C)(COC(=O)/C=C/c5ccccc5)[C@@H]4[C@H](O)C[C@@]3(C)[C@]1(C)CC2,-3.76% (active),9.93% (active),-43.2% (active),0.0701% (active),-40.6% (active),14.7%,1.14% (active),-10.7% (active),-43.2% (active),2.39% (active),,2.38% (active),49.4%,2.16% (active),12%,,-29.7% (active),-95.5% (active),-12.5% (active)
CN(C)CC1=NC2SC=C(c3ccccc3)C2C(=O)N1CC#N (configuration not stated),111%,60%,83.1%,92%,81.3%,109%,99.2%,101%,108%,105%,101%,87.6%,108%,104%,71.4%,107%,87.3%,99.7%,119%
Cc1cccc(NC(=O)N/C(N)=N/c2nc(C)c(C)s2)c1,71.6%,10.7%,58.5%,65.2%,78.2%,75.1%,48.6%,56.7%,62.2%,22.2%,18.9%,-3.93% (active),65.4%,45%,62%,59.2%,49.1%,42.7%,60.7%
c1ccc2c(c1)nc(CN1CCOCC1)n1cc(N3CCCC3)nc21,106%,67.8%,96.9%,104%,95%,110%,112%,91.5%,99.1%,97.3%,111%,89.7%,102%,102%,82.1%,98%,100%,102%,118%
Fc1cnc(NC2CC2)nc1-c1cnc2ccc(N3CCOCC3)cn12,7.39% (active),10.9%,-33.7% (active),2.98% (active),-47.1% (active),0.958% (active),3.46% (active),-35% (active),-7.35% (active),1.15% (active),0.985% (active),-42.9% (active),11.5%,8.28% (active),5.58% (active),-53.1% (active),-80.6% (active),4.17% (active),-4.09% (active)
COc1cc(-c2n/c(=C\c3c(O)[nH]c4ccc(Cl)cc34)cc3c2=Nc2ccccc2-3)cc(OC)c1OC,-15.4% (active),3.48% (active),-40.3% (active),-14.9% (active),-70.3% (active),-11.8% (active),7.89% (active),31.2%,27.2%,28.4%,-11.2% (active),-4.26% (active),14.9%,-84.3% (active),-13.1% (active),44.7%,2.11% (active),-63.6% (active),16.5%
C=CCOC1=CC(=O)c2ccccc2C1=O,59.9%,26.8%,69%,77.3%,111%,82%,98.1%,116%,55.8%,94.9%,80.5%,48%,104%,86.7%,85.9%,27.3%,57%,3.82% (active),87%
CC(C)C(=O)Nc1n[nH]c2cc(-c3cccc(NS(=O)(=O)C4CC4)c3)ccc12,85.9%,23.2%,66.1%,58.4%,88.9%,76.1%,56.3%,77.8%,66.8%,84.3%,76.2%,54.3%,89.7%,79.5%,64%,24.5%,54.4%,64.6%,78.4%
Cc1c(C(=O)N[C@@H](Cc2ccccc2)C(=O)C(=O)NCCc2ccccc2)[nH]c2ccccc2c1=O,101%,91.7%,103%,97.7%,112%,98.6%,103%,102%,101%,102%,105%,88.7%,98%,99.6%,93.8%,97.8%,92.1%,97.8%,105%
O=C(Nc1cccc(Oc2nnc(Cl)c3ccccc23)c1)Nc1ccc(Cl)c(C(F)(F)F)c1,-5.14% (active),-8.66% (active),-49.9% (active),-57.3% (active),-62.3% (active),-32.2% (active),-56.3% (active),-73.4% (active),-68.4% (active),-64% (active),-75.9% (active),-59.3% (active),-5.9% (active),-75.4% (active),-38.1% (active),-98.8% (active),-82.5% (active),-93.2% (active),-62.5% (active)
COc1ccc(C2=Nc3c(N)ncnc3NC(c3ccc4c(c3)OCO4)C2)cc1 (configuration not stated),97.1%,113%,105%,73.9%,66%,89.6%,118%,90.3%,116%,94.8%,93.2%,66.2%,85%,94.3%,77.2%,88.2%,80.6%,94%,101%
Cc1ccc2c(c1)Sc1c(ccc3ccccc13)N2,82.9%,39.7%,90.7%,50.6%,63.6%,59.5%,69.8%,47.5%,80.4%,32.3%,73.3%,51.8%,94.5%,45.3%,61%,46%,58.9%,45.6%,84.7%
O=c1c2c3c(sc2nc(N/N=C/c2ccc(Br)cc2)n1Cc1ccccc1)CCCC3,81.6%,79.9%,91.6%,50.2%,73.2%,68.4%,34.3%,50%,78.9%,78.1%,101%,106%,76.4%,70.3%,70.2%,87.2%,88.7%,73%,120%
O=C(c1ccccc1)N1N=C(c2ccccc2)CC1c1nnc2n(Cc3ccccc3)c(=O)c3c4c(sc3n12)CCCC4 (configuration not stated),116%,116%,85.2%,111%,104%,99.3%,138%,92.1%,112%,102%,101%,108%,101%,98.3%,97.9%,109%,112%,91.8%,106%
COc1ccc(C(=O)COc2ccc(/C=C3\Oc4ccccc4C3=O)cc2)cc1,120%,101%,112%,83.6%,95.4%,108%,172%,94.7%,97.8%,96.8%,102%,89.7%,90.9%,97.4%,97.3%,85.8%,72.5%,92.6%,123%
